# Source: PubChem BioAssay (several laboratories)
# Pf gametocyte: late stage P. falciparum gametocyte viability inhibitors, primary screen, ATP luminescence, HTS. P. falciparum stage V gametocytes, 24 h. inhibition, % at 10.9 µM. 0.065% of 150,000 active. AID 743093, 2013;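 active = inhibition above the mean plus 3 SD of compounds within the control limits, set per campaign, cut at about 38% in these data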;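 also: 0% = DMSO wells and 100% = medium only without gametocytes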
# S1P4 ag: S1P4 receptor agonists, primary screen, cell-based | Sphingosine 1-phosphate receptor 4 (Homo sapiens), O95977 | activation, % at 4.98 µM | S1P4-expressing cell line, agonist reporter assay | 0.35% of 220,000 active; in the data active = activation above about 11%;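 also: 0% = DMSO vehicle and 100% = reference agonist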
# S1P4 antagonist: S1P4 receptor antagonists, primary screen, cell-based; Sphingosine 1-phosphate receptor 4 (Homo sapiens), O95977; S1P4-expressing cells, antagonist mode, reporter read-out; inhibition, % at 4.98 µM; 0.26% of 220,000 active; in the data active = inhibition above about 29%;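 also: 0% = wells stimulated with agonist and 100% = vehicle wells without agonist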
# EP2 modulator: EP2 receptor modulators, cAMP readout, primary screen, cell-based, HTRF cAMP, PGE2 stimulation. induction, % at 25 µM. 0.83% of 260,000 active. EP2-expressing cells, cAMP HTRF FRET, PGE2 co-stimulation;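 active = compounds whose cAMP rise, as percent of the full-agonist control response, exceeds 60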;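 also: rat C6 glioma line stably carrying human EP2 under a CMV promoter; the protocol text gives 20 µM as final concentration; 100% = response of wells given 1 µM PGE2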
# Target sequence (P43116 whole entry, looked up): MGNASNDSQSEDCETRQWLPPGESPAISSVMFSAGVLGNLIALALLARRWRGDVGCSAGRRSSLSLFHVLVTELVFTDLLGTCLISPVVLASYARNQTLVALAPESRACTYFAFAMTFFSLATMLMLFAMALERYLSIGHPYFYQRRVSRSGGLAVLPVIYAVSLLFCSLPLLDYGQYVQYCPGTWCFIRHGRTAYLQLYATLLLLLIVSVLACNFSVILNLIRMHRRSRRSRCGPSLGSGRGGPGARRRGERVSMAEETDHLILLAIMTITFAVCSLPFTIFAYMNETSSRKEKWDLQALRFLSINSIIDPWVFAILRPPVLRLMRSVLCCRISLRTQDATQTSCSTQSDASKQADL
# EP2 antag: human EP2 receptor antagonists, primary screen, TR-FRET cAMP, C6 glioma cells; 0.52% of 260,000 active; inhibition, % at 25 µM; C6 glioma cells expressing human EP2; cells stimulated with saturating PGE2; AID 1422, 2008;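 active = percent inhibition above 40 after rounding to a whole number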;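 also: rat C6 glioma host cells with rolipram phosphodiesterase inhibitor present; the protocol text gives 20 µM as final concentration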
# S1P3 antag: S1P3 receptor antagonists, primary screen, cell-based. Sphingosine 1-phosphate receptor 3 (Homo sapiens), Q99500. CHO S1P3 NFAT-BLA reporter, FRET fluorescence, antagonist mode. inhibition, % at 4.98 µM. 0.27% of 170,000 active;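 active = inhibition above the plate cutoff, the mean inhibition of test wells on that plate plus 3 SD, cut at about 28% in these data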;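 also: cells challenged with S1P at its EC80 of 0.8 µM; blue over green emission ratio from cleaved BLA substrate after 4 h stimulation; 0% = S1P-stimulated wells and 100% = unstimulated DMSO-only wells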
# S1P4 agonist cf: S1P4 receptor agonists, retest, confirmation, cell-based, high throughput | S1P4 agonist cell-based reporter assay | AID 1523, 2009 | shares compounds with S1P4 ag | 7% of 740 active | activation, % at 4.98 µM; in the data active = activation above about 12%;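 also: 0% = vehicle and 100% = full reference agonist response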
# S1P1 agonist: S1P1 receptor agonists, human, counter-screen for S1P4 agonist project, cell-based | activation, % at 4.98 µM | S1P1 agonist cell-based assay, activation | shares compounds with S1P4 ag | 4% of 740 active; in the data active = activation above about 21%;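 also: 0% = vehicle wells and 100% = reference agonist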
# Numbers without * were called inactive; · = no result given. An excerpt weighted towards active compounds, which were near 1.9% of everything screened.
SMILES,Pf gametocyte,S1P4 ag,S1P4 antagonist,EP2 modulator,EP2 antag,S1P3 antag,S1P4 agonist cf,S1P1 agonist
CCOc1ccccc1/C=C(\NC(=O)c1ccccc1)C(=O)NCCC(=O)O,-14,1,-27,3,10,-12,·,·
COc1ccccc1NC(=O)c1ccccc1Oc1ccccc1,-20,·,·,·,·,·,·,·
COc1cc(C(=O)NCc2nnc(SCC(=O)Nc3nccs3)o2)cc(OC)c1OC,5,13*,-20,-5,3,-21,-3,-1
CCCc1nc(SCC(=O)Nc2nc3c(s2)CCCC3)c2ccccc2n1,·,-1,-4,59,·,·,·,·
CCCOc1ccccc1C1C(C(=O)OC)=CN(C(C)C)C=C1C(=O)OC,-10,18*,-8,28,6,-2,3,5
CNCc1c(C)nn(-c2ccccc2)c1C,·,34*,-4,-14,7,-19,-2,-1
O=C1NC(c2ccco2)Nc2sc3c(c21)CCN(Cc1ccccc1)C3 (stereo not drawn),·,15*,-31,-16,14,-26,0,6
O=C(Nc1nc2cc3c(cc2s1)OCO3)c1ccco1,-8,0,-10,-8,5,1,·,·
COc1ccccc1N=c1oc2cc(O)ccc2cc1C(N)=O,56*,27*,-57,6,9,-6,3,10
O=C(Nc1ccccc1-c1ccccc1)C1CCCCC1,14,12*,4,26,8,-11,-2,-3
Cc1ccc(/C=C/C(=O)NCc2ccc(S(N)(=O)=O)cc2)o1,14,12*,11,-2,6,-2,-2,-2
O=C(CSc1nnnn1-c1ccc2c(c1)OCCO2)c1ccc(F)cc1,·,·,·,-105,7,·,·,·
CCc1cccc(C)c1NC(=O)CSc1nnc(-c2cccs2)n1C,·,·,·,-4,9,·,·,·
CCCC(=O)Nc1nnc(C2CCCC2)s1,·,·,·,-16,2,·,·,·
CCOC(=O)Cc1csc(NC(=O)CSc2nc(N)c3c(C)c(C)sc3n2)n1,·,24*,-9,-20,16,·,-1,-3
CC1CCN(C(=O)CSc2nc(C(C)C)nc3ccccc23)CC1,·,·,·,3,15,·,·,·
CN(C1=C(N2CCCCC2)C(=O)c2ccccc2C1=O)c1ccccc1,·,12*,-30,64*,7,·,-2,-5
CCCc1nc(SCC(=O)c2ccc(OC)cc2)c2c(=O)n(C)c(=O)n(C)c2n1,·,·,·,·,·,-13,·,·
Cc1cc(C)c2cc(CN(CCCN3CCCC3=O)S(=O)(=O)c3ccccc3)c(=O)[nH]c2c1,·,·,·,-46,15,·,·,·
COC(=O)c1ccc2c(c1)C(=O)/C(=C/c1ccc(C)cc1)O2,·,13*,-23,28,9,7,-1,-2
OC1(c2cccnc2)CCN(Cc2nnnn2Cc2ccccc2)CC1,6,53*,0,-12,8,-2,-2,5
Cc1cc(C(=O)N/N=C/c2cc([N+](=O)[O-])ccc2O)c2ccccc2n1,15,22*,-10,-16,12,-7,-2,-1
Cc1ccc(C(=O)/C=C2/NC(=O)CS2)cc1,·,20*,-1,23,7,·,-2,-3
Cc1ccc2nc(-c3ccc(NS(=O)(=O)c4ccc(F)c(F)c4)cc3)sc2c1,-6,30*,-1,-2,5,3,1,-3
COC(=O)c1ccc(OCC(=O)c2ccc(O)cc2O)cc1,3,2,-16,-7,1,-26,·,·
SMILES,Pf gametocyte,S1P4 ag,S1P4 antagonist,EP2 modulator,EP2 antag,S1P3 antag,S1P4 agonist cf,S1P1 agonist
C=CCOc1ccccc1C1C(C(=O)OC)=C(C)NC(C)=C1C(=O)OC,·,·,·,1,11,·,·,·
COc1cccc(NC(=O)CN(c2cccc(C(F)(F)F)c2)S(C)(=O)=O)c1,·,12*,-5,-9,16,2,-1,-2
O=C(NC1CCCCC1)C1CC(=O)N(c2ccc(Cl)cc2)C1 (stereo not drawn),·,-2,10,5,5,-6,·,·
CCC(=O)Nc1ccc2nc(SCC(=O)NC(C)(C)C)sc2c1,·,·,·,-5,11,·,·,·
CCOC(=O)c1c(NC(C)=O)sc2c(O)c(Br)cc(Br)c12,3,62*,-10,-42,2,-9,-2,-6
Cc1ccc(-n2c(SCC(=O)N3CC(=O)Nc4ccccc43)nc3ccccc3c2=O)cc1,·,27*,2,4,6,3,-2,-8
Cc1ccc(OCCn2cc(/C=C3\C(=O)NN(c4ccccc4)C3=O)c3ccccc32)cc1,3,14*,5,16,7,6,-2,-3
COc1ccc(NS(=O)(=O)c2ccc(N3CCOCC3)c(NC(=O)c3ccccc3Cl)c2)cc1,-4,-1,-8,20,10,0,·,·
COc1cccc(N=c2oc3cc(O)ccc3cc2C(=O)NCC2CCCO2)c1 (stereo not drawn),1,17*,-31,8,12,-12,3,1
CC1CCCCN1C(=O)COc1ccccc1F (stereo not drawn),5,13*,-31,-6,3,1,0,0
CSc1ncccc1C(=O)OCC(=O)Nc1ccc(S(=O)(=O)N2CCCC2)cc1,·,58*,-15,25,4,5,-2,2
N=c1c(C(=O)NCc2ccc(F)cc2)cc2c(=O)n3ccccc3nc2n1CC1CCCO1 (stereo not drawn),·,13*,-31,9,10,-22,14*,8
C=C(C)CN1CCN(Cc2ccc(OCC(=O)N3CCCC3)cc2)CC1,·,·,·,-8,7,·,·,·
CN(C)c1ncc(S(=O)(=O)c2ccccc2)c(N)n1,-6,2,-15,28,10,-7,·,·
COc1ccc(-c2nnn(CC(=O)N(CCO)C(C(=O)NC3CCCC3)c3ccncc3)n2)cc1 (stereo not drawn),9,76*,-23,9,10,-4,-2,-4
Nc1cc(Cl)ccc1Oc1ccccc1,·,1,8,39,6,-38,·,·
